Values joined by “and” are separate entries in the source; they are usually repeats but may differ in a detail not shown here. Identical values can stand only once. Results filed as inconclusive are left out. Active and inactive are the calls of the source. Rule for the calls, unless noted: active = hit-call score of the fitted dose curve at least 0.9, where 1 is the maximum; inconclusive = response in the unintended direction; inactive = score below 0.9.

Chain of Peroxisome proliferator-activated receptor gamma (Homo sapiens) (P37231 whole entry, looked up): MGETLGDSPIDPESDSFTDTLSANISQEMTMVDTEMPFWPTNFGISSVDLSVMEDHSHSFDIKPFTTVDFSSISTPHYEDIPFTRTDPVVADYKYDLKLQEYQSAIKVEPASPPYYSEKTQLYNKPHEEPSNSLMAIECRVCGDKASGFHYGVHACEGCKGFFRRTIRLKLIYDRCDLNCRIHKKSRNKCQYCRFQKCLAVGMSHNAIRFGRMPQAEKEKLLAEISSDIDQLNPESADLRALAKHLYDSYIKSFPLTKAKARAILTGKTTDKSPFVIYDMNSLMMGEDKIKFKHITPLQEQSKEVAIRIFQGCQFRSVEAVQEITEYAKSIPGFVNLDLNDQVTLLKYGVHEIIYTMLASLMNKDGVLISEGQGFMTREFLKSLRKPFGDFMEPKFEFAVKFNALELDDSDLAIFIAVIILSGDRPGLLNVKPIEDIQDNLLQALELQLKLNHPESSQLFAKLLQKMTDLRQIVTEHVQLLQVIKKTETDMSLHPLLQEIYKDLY
Chain of Nuclear receptor subfamily 1 group I member 2 (Homo sapiens) (O75469 whole entry, looked up): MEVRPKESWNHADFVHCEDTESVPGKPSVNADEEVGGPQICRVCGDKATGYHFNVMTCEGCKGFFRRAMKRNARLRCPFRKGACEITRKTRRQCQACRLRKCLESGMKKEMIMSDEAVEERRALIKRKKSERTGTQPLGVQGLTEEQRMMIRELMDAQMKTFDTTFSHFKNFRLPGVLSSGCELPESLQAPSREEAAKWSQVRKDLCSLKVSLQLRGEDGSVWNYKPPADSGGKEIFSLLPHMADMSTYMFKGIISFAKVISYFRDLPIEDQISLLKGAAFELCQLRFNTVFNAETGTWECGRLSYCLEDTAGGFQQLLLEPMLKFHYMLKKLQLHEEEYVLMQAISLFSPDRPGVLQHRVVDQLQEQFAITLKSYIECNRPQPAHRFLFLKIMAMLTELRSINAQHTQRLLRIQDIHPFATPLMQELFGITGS

Read-out in one assay: not listed separately
As to the kind of experiment: BSK_3C_Proliferation: Cell Proliferation Assessment in the BioMAP Diversity Plus: 3C Assay (AID 2283006; active = hit-call score of the fitted dose curve at least 0.9, where 1 is the maximum; inactive = score below 0.9;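 for AC50: potency may reflect either rise or fall in cell number versus DMSO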). Conditions: primary human endothelial cells (HUVEC). In a few lines:
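Read-out is total protein by SRB absorbance at 560 nm, taken as a proxy for relative cell number. Primary human umbilical vein endothelium cultured below confluence was dosed for 48 h, TCA-fixed and SRB-stained; curves were fitted bidirectionally versus DMSO.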
`NCC(F)(F)C(F)(F)C(F)(F)C(F)(F)F`: the result was inactive.

As for `Cc1ncc([C@@H](CCCCCCc2ccc3c(n2)NCCC3)CC(=O)O)cn1`, the AC50 was 2.14 µM (active).

In the case of `Cc1nccn1-c1ccc(Sc2cccc(C3(C(N)=O)CCOCC3)c2)cc1`, the AC50 is 11.1 µM (active).

Consider `FC(F)=C(F)C(F)(F)C(F)(F)C(F)(F)C(F)(F)C(F)(F)C(F)(F)F`, for which the result was inactive.

On to `FC(F)(F)C(F)(F)C(F)(F)C(F)(F)C(F)(F)C(F)(F)I`, for which the result was inactive.

Take `OCC(CO)(CO)CO`: the result was inactive.

As to `c1ccc2cc3ccccc3cc2c1`, the result was inactive.

`C=CCc1cc(S(=O)(=O)c2ccc(O)c(CC=C)c2)ccc1O`: the AC50 was 25.8 µM (active).

In the case of `Cc1cccc(O)c1C`, the outcome was inactive.

Turning to `OCCC(F)(F)C(F)(F)C(F)(F)C(F)(F)F`, the result was inactive.

For `O=S(=O)(O)CCC(F)(F)C(F)(F)C(F)(F)C(F)(F)C(F)(F)C(F)(F)F`, the result was inactive.

As to `C[C@@H](Oc1ccc(CNC(=O)c2cccnc2Oc2ccc3c(c2)OCO3)c(F)c1)C(=O)O`, the result was inactive.

As for `O=C(Cl)C(F)(F)C(F)(F)C(F)(F)C(=O)Cl`, the result was inactive.

With `O=C(O)c1ccc2c(c1)nc(C(=O)NC1CCN(C3CC3)CC1)n2Cc1cc(-c2ccc(Cl)s2)on1`, the result was inactive.

For the compound `OCc1c[nH]c2ccccc12`, the AC50 was 9.76 µM (active).

`S=P(N1CC1)(N1CC1)N1CC1`: the half-maximal activity concentration (AC50) is 13.1 µM (active).

Consider `O=S1(=O)CCCO1`, for which the outcome was inactive.

Regarding `CC(C)c1nnc2ccc(-c3ocnc3-c3cc(F)ccc3F)cn12`, the outcome was inactive.

As to `CCCCCCCC1CCC(=O)O1` (centres undefined), the outcome was inactive.

For `CCn1nc(C)c2c1C(=O)NCC(c1ccc(O)cc1)=N2`, the AC50 was 20 µM (active).

For the compound `NNC(=O)c1ccncc1`, the outcome was inactive.

In the case of `O=S(=O)(O)c1ccc(N=Nc2c(O)ccc3cc(S(=O)(=O)O)ccc23)cc1`, the outcome was inactive.

Regarding `CCCCN1C(=O)[C@@H]([C@H](O)C2CCCCC2)NC(=O)C12CCN(Cc1ccc(Oc3ccc(C(=O)O)cc3)cc1)CC2`, the AC50 is 28.2 µM (active).

On to `Cn1cc[nH]c1=S`, for which the outcome was inactive.

Turning to `C[Si](C)(C)C(F)(F)C(F)(F)C(F)(F)F`, the result was inactive.

Another assay concerns the target Peroxisome proliferator-activated receptor gamma (Homo sapiens) (UniProt P37231). As to the kind of experiment: ATG_PPARg_TRANS: Attagene TRANS-FACTORIAL HepG2 Assay for human Peroxisome Proliferator-activated Receptor-gamma (PPARg) (AID 2283007).
Conditions: not given
The method, boiled down: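 Multiplexed reporter transcription units in HepG2, 24 h dosing, reporter transcripts quantified by fluorescent RT-PCR and capillary electrophoresis. Increase over DMSO scored.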
As to `NCC(F)(F)C(F)(F)C(F)(F)C(F)(F)F`, the result was inactive.

As for `Cc1ncc([C@@H](CCCCCCc2ccc3c(n2)NCCC3)CC(=O)O)cn1`, the AC50 is 100 µM (active).

Consider `Cc1nccn1-c1ccc(Sc2cccc(C3(C(N)=O)CCOCC3)c2)cc1`, for which the AC50 was 1.85 µM (active).

As for `FC(F)=C(F)C(F)(F)C(F)(F)C(F)(F)C(F)(F)C(F)(F)C(F)(F)F`, the result was inactive.

In the case of `FC(F)(F)C(F)(F)C(F)(F)C(F)(F)C(F)(F)C(F)(F)I`, the AC50 is 88 µM (active) and 106 µM (active).

Take `OCC(CO)(CO)CO`: the call was inactive.

`C=CCc1cc(S(=O)(=O)c2ccc(O)c(CC=C)c2)ccc1O`: the concentration at half-maximal activity (AC50) was 9.21 µM (active).

Consider `Cc1cccc(O)c1C`, for which the compound was called inactive.

Turning to `OCCC(F)(F)C(F)(F)C(F)(F)C(F)(F)F`, the compound was called inactive.

As for `O=S(=O)(O)CCC(F)(F)C(F)(F)C(F)(F)C(F)(F)C(F)(F)C(F)(F)F`, the call was inactive.

As for `C[C@@H](Oc1ccc(CNC(=O)c2cccnc2Oc2ccc3c(c2)OCO3)c(F)c1)C(=O)O`, the AC50 was 24.3 µM (active).

With `O=C(Cl)C(F)(F)C(F)(F)C(F)(F)C(=O)Cl`, the outcome was inactive.

On to `O=C(O)c1ccc2c(c1)nc(C(=O)NC1CCN(C3CC3)CC1)n2Cc1cc(-c2ccc(Cl)s2)on1`, for which the AC50 was 1.03 µM (active).

Consider `OCc1c[nH]c2ccccc12`, for which the AC50 was 7.94 µM (active) [middle of 5 runs].

Consider `S=P(N1CC1)(N1CC1)N1CC1`, for which the outcome was inactive.

With `CCN(CC)C(=S)SSC(=S)N(CC)CC`, the outcome was inactive.

For `CC(C)c1nnc2ccc(-c3ocnc3-c3cc(F)ccc3F)cn12`, the call was inactive.

`CCCCCCCC1CCC(=O)O1` (centres undefined): the compound was called inactive.

On to `CCn1nc(C)c2c1C(=O)NCC(c1ccc(O)cc1)=N2`, for which the AC50 is 8.02 µM (active).

As to `O=C(N[C@H](CO)[C@H](O)c1ccc([N+](=O)[O-])cc1)C(Cl)Cl`, the compound was classed as inactive.

Regarding `NNC(=O)c1ccncc1`, the outcome was inactive.

On to `O=C(O)CO`, for which the compound was classed as inactive.

On to `CCCCN1C(=O)[C@@H]([C@H](O)C2CCCCC2)NC(=O)C12CCN(Cc1ccc(Oc3ccc(C(=O)O)cc3)cc1)CC2`, for which the outcome was inactive.

For the compound `C[Si](C)(C)C(F)(F)C(F)(F)C(F)(F)F`, the result was inactive.

A further assay addresses Nuclear receptor subfamily 1 group I member 2 (Homo sapiens) (UniProt O75469). As to the kind of experiment: ATG_PXR_TRANS: Attagene TRANS-FACTORIAL HepG2 Assay for human Pregnane X Receptor (PXR) (AID 2283008).
Conditions: not given
The method, boiled down: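 Fluorescence intensity of FAM-labelled, HpaI-digested reporter amplicons, separated by capillary electrophoresis, quantifies induction. HepG2 cells with PXR-Gal4 trans-reporter system were exposed 24 h; DMSO defines baseline.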
With `NCC(F)(F)C(F)(F)C(F)(F)C(F)(F)F`, the call was inactive.

Regarding `Cc1ncc([C@@H](CCCCCCc2ccc3c(n2)NCCC3)CC(=O)O)cn1`, the compound was called inactive.

For `Cc1nccn1-c1ccc(Sc2cccc(C3(C(N)=O)CCOCC3)c2)cc1`, the result was inactive.

Regarding `FC(F)=C(F)C(F)(F)C(F)(F)C(F)(F)C(F)(F)C(F)(F)C(F)(F)F`, the compound was called inactive.

For the compound `FC(F)(F)C(F)(F)C(F)(F)C(F)(F)C(F)(F)C(F)(F)I`, the result was inactive.

As to `OCC(CO)(CO)CO`, the call was inactive.

For `c1ccc2cc3ccccc3cc2c1`, the compound was classed as inactive.

As for `C=CCc1cc(S(=O)(=O)c2ccc(O)c(CC=C)c2)ccc1O`, the AC50 was 3.16 µM (active).

For `Cc1cccc(O)c1C`, the result was inactive.

As for `OCCC(F)(F)C(F)(F)C(F)(F)C(F)(F)F`, the outcome was inactive.

`O=S(=O)(O)CCC(F)(F)C(F)(F)C(F)(F)C(F)(F)C(F)(F)C(F)(F)F`: the outcome was inactive.

Turning to `C[C@@H](Oc1ccc(CNC(=O)c2cccnc2Oc2ccc3c(c2)OCO3)c(F)c1)C(=O)O`, the call was inactive.

For `O=C(Cl)C(F)(F)C(F)(F)C(F)(F)C(=O)Cl`, the call was inactive.

In the case of `OCc1c[nH]c2ccccc12`, the AC50 is 1.89 µM (active) [middle of 5 runs].

Regarding `S=P(N1CC1)(N1CC1)N1CC1`, the compound was called inactive.

Turning to `CCN(CC)C(=S)SSC(=S)N(CC)CC`, the AC50 is 49.6 µM (active).

For `CC(C)c1nnc2ccc(-c3ocnc3-c3cc(F)ccc3F)cn12`, the outcome was inactive.

As to `CCCCCCCC1CCC(=O)O1` (centres undefined), the compound was classed as inactive.

On to `CCn1nc(C)c2c1C(=O)NCC(c1ccc(O)cc1)=N2`, for which the compound was classed as inactive.

As for `O=C(N[C@H](CO)[C@H](O)c1ccc([N+](=O)[O-])cc1)C(Cl)Cl`, the compound was classed as inactive.

On to `NNC(=O)c1ccncc1`, for which the compound was classed as inactive.

For the compound `O=C(O)CO`, the compound was called inactive.

`O=S(=O)(O)c1ccc(N=Nc2c(O)ccc3cc(S(=O)(=O)O)ccc23)cc1`: the call was inactive.

Take `CCCCN1C(=O)[C@@H]([C@H](O)C2CCCCC2)NC(=O)C12CCN(Cc1ccc(Oc3ccc(C(=O)O)cc3)cc1)CC2`: the result was inactive.

Turning to `C[Si](C)(C)C(F)(F)C(F)(F)C(F)(F)F`, the outcome was inactive.
